Compound activity: PubChem BioAssay, several laboratories
Mdm2-MdmX inh = inhibitors of human Mdm2-MdmX association, primary screen, cell-based, luminescence, split luciferase, SaOS-2, uHTS. Protein Mdm4 (Homo sapiens) + E3 ubiquitin-protein ligase Mdm2 (Homo sapiens), …. inhibition, % at 8 µM. SaOS-2 split-luciferase Mdm2/MdmX complementation. actives 3% (n = 330,000);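 active = inhibition of at least 50% at 8 µM in the primary screen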
697 NFkB inh = inhibitors of PMA/ionomycin-induced NF-kB reporter, 697 cells, primary screen, B-cell NF-kB inhibitor project, cell-based, luminescence, uHTS | 697 B-cell NF-kB luciferase reporter, 16 h | inhibition, % at 4 µM | actives 0.33% (n = 330,000) | AID 435022, 2010; in the data active = inhibition above about 35%
Jurkat NFkB inh = inhibitors of induced NF-kB luciferase reporter, primary screen, TCR NF-kB activation inhibitor project, cell-based, luminescence, uHTS | AID 435003, 2010 | Jurkat, PMA/ionomycin-induced NF-kB luciferase reporter | actives 0.53% (n = 330,000) | inhibition, % at 4 µM; in the data active = inhibition above about 50%
aSyn UTR inh = MLPCN primary screen, SNCA 5' untranslated region. alpha-synuclein 5'UTR reporter, inhibitor activity. inhibition, % (tested at 7.5 µM). actives 0.82% (n = 300,000). AID 1813, 2009; in the data active = inhibition above about 60%; inconclusive = no clear call, values can overlap the other calls;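 also: H4 neuroglioblastoma cells stably carrying SNCA 5'UTR luciferase fusion; 0% = DMSO wells and 100% = positive control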
Gli-Sufu block = Gli-Sufu pathway antagonists, primary screen, luciferase luminescence, Sufu-KO-LIGHT cells, uHTS; Sufu-KO-LIGHT fibroblasts, Gli luciferase reporter luminescence; inhibition, % at 5 µM; actives 0.74% (n = 340,000); AID 588413, 2011;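 active = inhibition above about 55%, limit read from the data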;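 also: 0% = DMSO-treated cells and 100% = wells with medium but no cells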
CSC inhib = cancer stem cell viability inhibitors, primary screen, luminescence. cancer stem cell-like cells viability. inhibition, % at 7.5 µM. actives 1.1% (n = 300,000); in the data active = inhibition above about 75%; inconclusive = no clear call, values can overlap the other calls; tested in HMLE shEcad cells
Mdm2 MdmX conf = Mdm2-MdmX complex disruptors, retested hits, confirmation, luminescence, single concentration; shares compounds with Mdm2-MdmX inh; Mdm2-MdmX binding, luminescent assay; inhibition, % at 8 µM; actives 55% (n = 10,000); AID 489028, 2010; in the data active = inhibition above about 40%
Full FLuc ctr = full-length luciferase signal inhibition, confirmation, counter-screen for Mdm2/MdmX interaction inhibitor project, cell-based, single concentration, SaOS-2. shares compounds with Mdm2-MdmX inh. SaOS-2 full-length luciferase counterscreen, luminescence. inhibition, % at 8 µM. actives 77% (n = 6,200);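 active = mean inhibition at 8 µM reaching about 37%, which flags the compound as non-specific, limit read from the data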;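 also: p53-null SaOS-2 cells with luciferase driven by a doxycycline-inducible promoter; compound on cells about two nights before reading with doxycycline added after day one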
Numbers without * were called inactive; ? = inconclusive; . = no result shown. The list is not random: actives were taken first. Their share in the collection is about 4.5%.

SMILES | Mdm2-MdmX inh | 697 NFkB inh | Jurkat NFkB inh | aSyn UTR inh | Gli-Sufu block | CSC inhib | Mdm2 MdmX conf | Full FLuc ctr
CCOC(=O)N1CCN(S(=O)(=O)c2ccc(C(=O)NNc3nc4c(C)cc(C)cc4s3)cc2)CC1 | 80* | -9 | -5 | 71* | 11 | 126* | 70* | 48*
O=C(C[n+]1ccccc1)c1ccc(-c2ccccc2)cc1 | 0 | -5 | -4 | -32 | 11 | 31 | . | .
CC(/C=N/NC(=O)c1cccc([N+](=O)[O-])c1)=C\c1ccccc1 | 74* | -24 | -36 | -52 | -27 | . | -30 | .
CCCSc1nnc(NC(=O)Nc2ccc(F)cc2)s1 | 95* | -66 | -30 | -58 | 28 | 38 | 85* | 28
O=C(Nc1ccccc1Cl)C1CCCN(S(=O)(=O)c2ccc(-n3cnnn3)cc2)C1 (centres undefined) | -3 | 1 | 6 | 20 | 10 | -7 | . | .
COc1cc(C2C(C#N)=C(N)Oc3cc(O)ccc32)cc2c1OCO2 (centres undefined) | 57* | 9 | 15 | -29 | 7 | -2 | 56* | 59*
COc1ccc2cc(C#N)c(SCC(=O)N3CC(=O)Nc4ccccc43)nc2c1 | 35 | 7 | 42 | -35 | 8 | 15 | . | .
COC(=O)C1=C(C)NC(C)=C(C(=O)OC)C1C(=O)OCC(=O)c1ccc(Br)cc1 | -20 | -2 | 11 | . | -1 | . | . | .
CC1(C)CC(Cc2nc(=S)[nH][nH]2)C(=O)O1 (centres undefined) | 10 | 18 | 7 | -4 | 9 | -11 | . | .
CN(C)CCCNC(=O)CC1C[C@H](C(=O)N2CCCCC2)[C@@]2(CCc3ccccc3)c3[nH]c4ccccc4c3CCN2C1=O (some centres undefined) | 83* | 12 | 7 | . | 6 | 5 | 24 | .
FC(F)Sc1ccc(NC(=S)N2CCN(c3ccccn3)CC2)cc1 | 15 | 5 | 6 | 10 | 6 | . | . | .
CC(=O)N1CC(C)Sc2ccc(S(=O)(=O)NCc3ccc(Cl)cc3)cc21 (centres undefined) | 14 | -29 | 6 | 3 | 20 | -8 | . | .
Cc1ccc(N(NC(=O)C(O)(c2ccccc2)c2ccccc2)C(=O)CCl)cc1 | 100* | -3 | -7 | -1 | 3 | 21 | 97* | 56*
CCOC(=O)N1CCC(N(CCN(C)C)C(=S)Nc2cc(Cl)cc(Cl)c2)CC1 | 67* | 13 | 2 | 15 | 0 | 20 | 42* | 50*
Cc1sc2nc3c4ccccc4c(NCc4ccco4)nn3c(=O)c2c1C | -104 | 18 | 43 | . | 29 | . | . | .
COCCn1c(N)c(Sc2ccc([N+](=O)[O-])cc2)c(=O)[nH]c1=O | 23 | 26 | -8 | 11 | 0 | -7 | . | .
CC1CC(C)CN(c2ncnc3c2cnn3-c2ccc(Cl)cc2)C1 (centres undefined) | 43 | -198 | -129 | -99 | -10 | 73 | . | .
Cc1ccc(C(=O)/C=C/c2ccc3c(c2)OCCO3)c(O)c1 | -58 | -94 | -36 | -181 | -3 | 34 | . | .
O=C(Nc1ccccc1Br)C(=O)N1CCCC1 | -23 | -7 | -1 | 10 | 2 | . | . | .
Cn1c(=O)c2[nH]c(N3CCN(c4ccccc4)CC3)nc2n(C)c1=O | 67* | 13 | 9 | 9 | -23 | 13 | 39 | 67*
